Results reported in PubChem BioAssay (EPA / NIEHS).
Several values for one entry are separate records, joined by “and”; a condition that tells them apart may be missing. Identical values can stand only once. Records with an inconclusive call do not appear. Where a structure was tested more than once in an assay, its records may differ in their call. Activity calls are given as the source filed them. Rule for the calls: active = hit-call score of the fitted dose curve at least 0.9, where 1 is the maximum; inconclusive = response in the unintended direction; inactive = score below 0.9.

Experiments:
[1] = ATG_XTT_Cytotoxicity: Cytotoxicity Assessment in the Attagene TRANS-FACTORIAL HepG2 Assay (AID 2283584);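 for AC50: cells exposed to compound for 24 h before reading; active means loss of viability signal versus DMSO baseline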
Procedure, shortened: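 HepG2 human liver cells, transiently transfected with multiple GAL4-UAS reporter units, were dosed and read at 24 h by XTT as cell number. Loss of signal was fitted relative to DMSO negative control baseline.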

[2] = TOX21_p53_BLA_p2_viability: Viability Assessment in the Tox21 HCT-116 p53 Agonism Beta-lactamase Assay, Phase 2 (AID 2283591);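 note: compound exposure lasted 16 h at 37 °C; actives lower the ATP signal meaning cytotoxicity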
Procedure, shortened: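 HCT-116 p53-bla cells (4000/well) rested 5 h at 37C, then received compounds in DMSO (217-fold dilution) for 16 h at 37C, 5% CO2. After the CCF4 read, CellTiter-Glo was added; ATP luminescence was read after 30 min at room temperature.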

[3] = biological target: Cellular tumor antigen p53 (Homo sapiens) (UniProt P04637); experiment: TOX21_p53_BLA_p2_ratio: Tox21 HCT-116 p53 Agonism Beta-lactamase Assay, Ratio, Phase 2 (AID 2283592)
Procedure, shortened: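 Ratio endpoint: beta-lactamase cleavage of CCF4-AM, blue (460 nm) over green (530 nm). HCT116 reporter line; 16 h treatment, 37C; substrate 2 h RT.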

[4] = TOX21_p53_BLA_p3_viability: Viability Assessment in the Tox21 HCT-116 p53 Agonism Beta-lactamase Assay, Phase 3 (AID 2283593);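 note: cells exposed to compound for 16 h before reading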
Procedure, shortened: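 HCT-116 cells (4000/well) rested 5 h at 37C, then got DMSO compounds by pin tool (217-fold dilution) for 16 h at 37C, 5% CO2. After the bla read, CellTiter-Glo was added and luminescence read at 30 min, room temperature.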

[5] = biological target: Cellular tumor antigen p53 (Homo sapiens) (UniProt P04637); experiment: TOX21_p53_BLA_p3_ratio: Tox21 HCT-116 p53 Agonism Beta-lactamase Assay, Ratio, Phase 3 (AID 2283596)
Procedure, shortened: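 Cells were seeded at 4000/well, rested 5 h at 37C, then dosed with DMSO compound solutions (217-fold dilution) for 16 h. CCF4-AM substrate was loaded for 2 h at room temperature, and the 460/530 nm emission ratio was fitted for gain of signal versus DMSO.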

[6] = TOX21_p53_BLA_p4_viability: Viability Assessment in the Tox21 HCT-116 p53 Agonism Beta-lactamase Assay, Phase 4 (AID 2283597);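 note: hits lower the luminescence signal meaning cytotoxicity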
Procedure, shortened: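 Cytotoxicity was inferred from loss of CellTiter-Glo luminescence. HCT116 cells had been dosed with compounds after 5 h plating, incubated 16 h at 37C and 5% CO2, and exposed to the CCF4-AM substrate for 2 h.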

[7] = biological target: Cellular tumor antigen p53 (Homo sapiens) (UniProt P04637); experiment: TOX21_p53_BLA_p5_ratio: Tox21 HCT-116 p53 Agonism Beta-lactamase Assay, Ratio, Phase 5 (AID 2283599)
Procedure, shortened: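 HCT-116 cells carrying a p53-inducible beta-lactamase reporter were seeded at 4000 cells/well and dosed after 5 h with compound in DMSO (217-fold dilution). After 16 h at 37C, CCF4-AM substrate was added for 2 h, and the 460/530 nm emission ratio was scored as gain-of-signal versus DMSO.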

[8] = TOX21_p53_BLA_p5_viability: Viability Assessment in the Tox21 HCT-116 p53 Agonism Beta-lactamase Assay, Phase 5 (AID 2283600)
Procedure, shortened: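 Luciferase-coupled ATP quantitation of cells treated for 16 h (37C, 5% CO2) with test chemicals delivered in DMSO via a 217-fold dilution; 4000 cells/well; reagent incubated 30 min at room temperature before luminescence reading.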

[9] = biological target: Cellular tumor antigen p53 (Homo sapiens) (UniProt P04637); experiment: TOX21_p53_BLA_p4_ratio: Tox21 HCT-116 p53 Agonism Beta-lactamase Assay, Ratio, Phase 4 (AID 2283601)
Procedure, shortened: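 HCT116 cells carrying an inducible beta-lactamase reporter were plated at 4000 cells/well, rested 5 h, then exposed to compounds in DMSO (217-fold dilution) for 16 h at 37C. CCF4-AM substrate was loaded 2 h at room temperature; 460/530 nm emission ratio scored gain-of-signal versus DMSO.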

Measured: AC50

Chain of Cellular tumor antigen p53 (Homo sapiens) (P04637 whole entry, looked up): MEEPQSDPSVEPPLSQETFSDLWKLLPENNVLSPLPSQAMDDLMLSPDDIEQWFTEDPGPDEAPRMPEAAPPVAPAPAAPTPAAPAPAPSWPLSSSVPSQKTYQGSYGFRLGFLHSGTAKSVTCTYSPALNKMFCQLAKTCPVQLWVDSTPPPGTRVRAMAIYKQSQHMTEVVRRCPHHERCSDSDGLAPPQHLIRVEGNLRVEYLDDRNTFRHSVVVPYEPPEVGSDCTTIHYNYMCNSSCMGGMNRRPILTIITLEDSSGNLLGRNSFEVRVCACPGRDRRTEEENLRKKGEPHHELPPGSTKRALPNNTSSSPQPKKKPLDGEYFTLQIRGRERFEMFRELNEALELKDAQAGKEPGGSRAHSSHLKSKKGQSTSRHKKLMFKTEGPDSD

CCCCC/C=C/C=C/C=O
inactive: [1] | [2] | [3] | [5] | [6] | [7] | [8] | [9]
active: [2] 62.9 µM | [4] 86.9 µM and 30.3 µM | [6] 75 µM

CCn1c2ccccc2c2cc(N)ccc21
inactive: [1] | [2] | [3] | [4] | [5] | [6] | [7] | [8] | [9]
active: [3] 65.1 µM and 74.2 µM | [5] 68 µM | [9] 64 µM

O=C1NC(=O)c2ccccc21
inactive: [1]

COc1cc(C)cc(O)c1
inactive: [1]

Clc1sc(Cl)c(Cl)c1Cl
inactive: [1]

CNCCCC12CCC(c3ccccc31)c1ccccc12
active: [2] 64.5 µM | [3] 85.8 µM | [4] 70.4 µM | [6] 62.7 µM and 36.6 µM | [7] 90.1 µM | [8] 70.2 µM | [9] 87 µM
inactive: [1] | [2] | [3] | [4] | [5] | [7] | [8] | [9]

COc1ccnc(CS(=O)c2nc3cc(OC(F)F)ccc3[nH]2)c1OC (configuration not stated)
inactive: [1]

CN1Cc2c(N)cccc2C(c2ccccc2)C1 (configuration not stated)
inactive: [1]

C=C(C)C(=O)Nc1ccc(Cl)c(Cl)c1
active: [3] 60.6 µM | [5] 56.1 µM | [7] 74.7 µM | [9] 68 µM
inactive: [1] | [2] | [3] | [4] | [5] | [6] | [7] | [8] | [9]

CCCCCCC#CC(=O)OC
inactive: [1]

O=C1c2ccccc2C(=O)N1SC1CCCCC1
inactive: [1] | [2] | [3] | [6] | [7] | [8] | [9]
active: [2] 61.2 µM | [3] 81.1 µM | [4] 47.6 µM and 86.6 µM | [6] 49.3 µM | [7] 44.8 µM | [9] 76 µM

CCCCCCCCCCCCN
active: [1] 68.9 µM and 58.2 µM | [2] 51.6 µM | [3] 85 µM | [7] 83.1 µM | [8] 84.5 µM | [9] 86.1 µM
inactive: [2] | [3] | [5] | [7] | [8] | [9]
